An excerpt weighted towards active compounds, which were near 8% of everything screened.
KB-V1 cytotox: kills drug-selected multidrug resistant KB-V1 cells. Potency, µM (series often up to 46.1 µM), usual class: cytotoxic. AID 1347076. KB-V1 MDR cells viability, CellTiter-Glo, 72 h. 400,000 compounds, 3.4% hits; note: % is set by controls: 0 for no effect and ±100 for the full control effect; nearly all actives have a fitted effect of over 60% in size
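Luminescent ATP read-out (CellTiter-Glo, 10 min) measures survival of drug-selected KB-V1 MDR cells after 72 h, 37 degrees C compound exposure. Medium: phenol-red-free DMEM, 10% FBS. Values from fitted concentration-response curves.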
MCF10A rereplic: induces DNA re-replication in MCF 10a normal breast cells | MCF 10A DNA re-replication, Hoechst nuclear intensity, 48 h | 350,000 compounds, 2.9% hits | Potency, µM (series often up to 46.1 µM), inactives show at the highest dose activity, positive = re-replication, usual class: activators; note: % of control where 0% means no effect; nearly all actives have a fitted effect of over 50% in size
SW480 rerep: DNA re-replication induction in SW480 cells | 340,000 compounds, 1.8% hits | SW480 DNA re-replication, Hoechst DNA content imaging, 48 h | Potency, µM (doses to about 46.1 µM), for the others: top-dose re-replication activation, hits mostly activators; note: % of control where 0% means no effect; nearly all actives have a fitted effect of over 55% in size
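Readout is total intensity of Hoechst-stained nuclei, excited at 405 nm and collected at 500-530 nm. Compound treatment lasted 48 hr at 37 C in 5% CO2 before staining.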
HT1080 IDH1KD tx: toxicity to HT-1080 IDH1 knockdown cells (counter line) | HT-1080 IDH1 knockdown viability, ATP luminescence, 48 h | Potency, µM (highest dose often 46.1 µM), for inactives: at the highest dose activity, negative = toxicity, usual class: cytotoxic | 360,000 compounds, 2% hits | AID 686971;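 note: 0% = DMSO wells and -100% = cell-free medium wells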
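% activity derives from luminescence (CellTiter-Glo), normalised to DMSO and no-cell wells. HT-1080-IDH1KD cells, 750/well, had 48 h compound exposure at 37 °C.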
HT1080NT lethal: kills 2HG-producing HT-1080-NT fibrosarcoma cells | HT-1080-NT fibrosarcoma viability, CellTiter-Glo ATP luminescence, 48 h | Potency, µM (doses to about 46.1 µM), for inactives: at the top dose activity, negative = less viability, hits mostly cytotoxic | 360,000 compounds, 1.6% hits | AID 686970;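 note: NT is the 2HG producing partner of a matched IDH1 knockdown line; 0% = DMSO-treated cells and -100% = media-only wells without cells; nearly all actives have a fitted effect of over 55% in size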
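750 cells/well, RPMI + 5% FBS; 2 h settle, compound pin-transfer, 48 h at 37 degrees C. CellTiter-Glo 10 min RT, luminescence. Normalized to DMSO and media-only wells.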
KB-3-1 cytotox: kills parental KB-3-1 adenocarcinoma cells; KB-3-1 viability, CellTiter-Glo ATP luminescence, 72 h; 400,000 compounds, 1.4% hits; Potency, µM (series often up to 46.1 µM), actives largely listed as cytotoxic; note: % is set by controls: 0 for no effect and ±100 for the full control effect; nearly all actives have a fitted effect of over 60% in size
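Viability of parental KB-3-1 cells, measured by CellTiter-Glo luminescence, followed a 72 h incubation at 37 °C with pinned compounds in phenol-red-free DMEM containing 10% FBS.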
Numbers without * were called inactive; i = inactive; u = inconclusive; x = no result shown; [ ] = dose if it differs, or a comment. Calls come from the whole dose curve; as a rule, active = well fitted curve in the direction sought with a large enough effect; inconclusive = small, poorly fitted or top-dose-only effect, or another doubt; inactive = no such curve, though single readings can be large; an effect the other way counts as inactive or inconclusive. Potency is the fitted concentration of half-maximal effect.

SMILES | KB-V1 cytotox | MCF10A rereplic | SW480 rerep | HT1080 IDH1KD tx | HT1080NT lethal | KB-3-1 cytotox
O=C(Cc1ccc2c(c1)OCCO2)N1CCN(S(=O)(=O)c2cccc(Cl)c2Cl)CC1 | 23.1µM* | 29.4% | -108.7% | 0.7% | 2.0% | i
COc1cc(OC)nc(Oc2ccccc2C=O)n1 | i | 16.4µM* | 2.8% | u | u | i
COc1ccc(-c2onc(C)c2C)cc1S(=O)(=O)NCC1CCN(Cc2cc(C)ccc2C)CC1 | i | x | x | x | x | i
O=[N+]([O-])c1cc(-c2ncccn2)c([N+](=O)[O-])s1 | u | 7.31µM* | 20.6µM* | 20.6µM* | 16.4µM* | 16.4µM*
CCc1nnc2c(Nc3ccc(Br)c(C)c3)nc3ccccc3n12 | i | x | x | x | x | i
Cc1ccc(CNC(=O)Cc2ccc(-n3cccc3)cc2)cc1 | 2.31µM* | 5.8µM* | 4.11µM* | 4.61µM* | u | 7.31µM*
Cc1oc(-c2cccc(Cl)c2)nc1CN1CCC(C(=O)NCc2ccc(F)cc2)CC1 | i | x | x | x | x | i
O=C(NCc1ccc2c(c1)OCO2)c1ccc(CS(=O)(=O)c2ccc(Br)cc2)o1 | i | 6.6% | 1.7% | -4.9% | -5.6% | i
Cc1ccc(S(=O)(=O)c2cn(C)c3cc(N4CCCC4)c(F)cc3c2=O)c(C)c1 | i | x | x | x | x | i
Cc1ccc(OCC(O)Cn2c3ccccc3c3ccccc32)cc1 (stereo not drawn) | u | 8.4% | u | u | u | i
Fc1ccc(CCn2c(Cn3c(-c4cnccn4)nc4ccccc43)nc3ccccc32)cc1 | u | x | x | -13.7% | -21.2% | u
Cc1cc2nc(SCCOC(=O)Nc3cccc(Cl)c3)nc(C)c2cc1C | i | u | 6.0% | -25.5% | 0.0% | i
CCOc1ccc(NC(=O)c2cc3cc4ccc(OC)cc4nc3o2)cc1 | i | 11.6µM* | u | 4.6% | 15.9% | i
COc1cc2c(C#CCCCO)c(-c3ccc(C#N)cc3)oc(=O)c2cc1OC | u | 6.51µM* | u | 0.0% | -12.2% | i
COc1ccc(CCCc2nnc(SCC(=O)Nc3cccc(F)c3C)o2)cc1 | i | x | x | x | x | i
CCN(CC)CCNc1ncnc2c1sc1nc(N3CCCC3)c3c(c12)CC(C)(C)OC3 | i | 20.6µM* | 14.2% | 18.4µM* | 16.4µM* | i
CCN(CC(=O)Nc1cc(Cl)ccc1C)C(=O)C1CC(=O)N(Cc2ccccc2)C1 (stereo not drawn) | i | u | 0.164µM* | -7.1% | -3.8% | i
Nc1nc(N)c2cc(Sc3cccc(C(F)(F)F)c3)ccc2n1 | u | x | x | 5.8µM* | 5.8µM* | u
COc1cc(NC(=O)C2CCN(S(=O)(=O)c3ccc4c(c3)CCCC(=O)N4)CC2)cc(OC)c1 | i | x | x | x | x | i
COC(=O)c1c(NC(=O)CN2CCC3(O)CCCCC3C2c2ccc(F)cc2)sc(C)c1C (stereo not drawn) | 16.4µM* | u | u | -8.0% | -3.9% | i
Cc1cc(Br)c(OCc2ccc(C(=O)N/N=C/c3ccc[nH]3)cc2)c(Br)c1 | u | u | 3.66µM* | 1.03µM* | 0.82µM* | 2.59µM*
O=C(N/N=C\c1c(O)ccc2ccccc12)c1ccc(O)cc1 | i | -0.9% | u | u | u | i
Cc1cc(NC(=O)CSc2nc3cc(Cl)ccc3o2)no1 | i | 8.6% | 9.3% | -14.6% | -2.4% | u
Cc1ccc(NC(=O)Cn2nnc(-c3ccccc3)n2)c(C)c1 | i | x | x | x | x | i
CCn1c(-c2csc3ccccc23)n[nH]c1=S | 7.31µM* | 1.0% | -3.0% | -1.2% | -2.4% | 18.4µM*
SMILES | KB-V1 cytotox | MCF10A rereplic | SW480 rerep | HT1080 IDH1KD tx | HT1080NT lethal | KB-3-1 cytotox
COc1cc2c(cc1NC(=O)CN(C)Cc1cccc(OC)c1OC)oc1ccccc12 | u | 7.31µM* | u | -28.1% | -2.8% | i
CN(CC(=O)Nc1ccc(Cl)cc1)C(=O)c1ccc(S(=O)(=O)Nc2ccccc2)cc1 | i | u | -25.2% | 16.4µM* | 13µM* | i
C[n+]1c2n(c3ccccc31)N=C(c1ccc(Cl)cc1)CS2 | i | 13.8% | u | u | u | 5.8µM*
CCCC1=NN2C(=N)/C(=C\c3cc(C)n(-c4cccc(C)c4)c3C)C(=O)N=C2S1 | i | u | -3.3% | -14.4% | -0.5% | i
O=S(=O)(c1ccc(F)cc1)c1nc(-c2ccco2)oc1Nc1ccc(F)cc1 | i | u | -6.3% | 0.5% | 0.5% | i
CCc1ccc(-c2cc(C)no2)cc1S(=O)(=O)Nc1ccc(Cl)cn1 | i | -1.1% | -22.1% | -8.1% | -9.1% | i
C/C(=N\OCC(=O)Nc1ccccc1Br)c1cccs1 | i | u | 0.146µM* | 0.4% | 14.5% | i
COc1cccc(N2CCN(C(=O)C3CCN(S(=O)(=O)c4c(C)noc4C)CC3)CC2)c1 | i | x | x | x | x | i
c1ccc2[nH]ccc2c1 | x | -3.9% | -4.1% | x | x | x
Cc1ccc2oc(-c3cccc(NC(=O)Cc4cccs4)c3)nc2c1 | i | 14.6µM* | 1.8% | -1.3% | -3.5% | i
COc1ccc(-c2oc(=O)c3cc(OC)c(OC)cc3c2/C=C/c2ccc(OC(C)=O)cc2)cc1 | i | u | u | u | -22.3% | i
CC(Sc1nc2ccccc2s1)C(=O)NC1CCCc2ccccc21 (stereo not drawn) | 20.6µM* | u | -3.0% | -1.4% | -3.4% | i
C=CCNc1nnc(SC2CC(=O)N(c3ccc(OC)cc3)C2=O)s1 (stereo not drawn) | i | 5.8µM* | 6.7% | u | u | i
O=C(/C=C\c1ccco1)Nc1ccc(N2CCN(C(=O)c3ccccc3)CC2)cc1 | 23.1µM* | u | 6.6% | -1.0% | -1.0% | i
CC(=O)NC(c1ccco1)c1ccc2cccnc2c1O (stereo not drawn) | u | u | 3.26µM* | u | u | 8.2µM*
COc1ccc(N2CCN(C(=O)c3ccc(S(=O)(=O)N4CCCC4)cc3)CC2)cc1 | i | -3.9% | -4.5% | 9.9% | 1.5% | i
O=C(NC(c1ccccc1)c1ccc2ccccc2n1)C1CCN(Cc2cccc(C(F)(F)F)c2)CC1 (stereo not drawn) | u | x | x | 14.6µM* | u | u
Cc1cccc2c(C(=O)N3CCN(C(=O)c4ccco4)CC3)cc(-c3cccc(Br)c3)nc12 | 9.2µM* | 18.4µM* | u | 18.4µM* | u | u
Oc1cc2cc(-c3csc(-c4ccc(F)cc4)n3)cc3c2n1CCC3 | i | x | x | x | x | u
CN(C)c1cccc(C(=O)N2CCC(c3ccncc3)CC2)c1 | i | x | x | x | x | u
COc1cc(OC)cc(C(=O)N[C@H](C(=O)OCc2cc(=O)oc3cc(C)ccc23)C(C)C)c1 | 3.66µM* | 9.5% | -0.2% | -0.8% | 1.4% | i
C[C@H](CO)N1C[C@H](C)[C@@H](CN(C)CC2CC2)Oc2c(NC(=O)Cc3ccccc3)cccc2C1=O | u | 26.6% | u | u | 25.9µM* | 6.51µM*
O=C(Nc1nc2c(s1)CCCC2)c1ccc(S(=O)(=O)N2CCCc3ccccc32)cc1 | 2.59µM* | u | 8.1% | -23.4% | -20.0% | 5.8µM*
COc1ccccc1C1=NN(C2=NN=C(N)Cc3ncnn32)C(O)(C(F)(F)F)C1 (stereo not drawn) | i | 0.581µM* | 56.3% | -5.1% | -2.6% | i

Bioassay records as filed in PubChem.
